Compound activity deposited in PubChem by several laboratories.
Calb FLC – affects C. albicans growth with fluconazole | C. albicans CaCi-2 (fluconazole-resistant clinical isolate) + fluconazole, Alamar Blue growth, 48 h | growth inhibition, % (concentration not given with the values) | actives 0.57% (n = 300,000) | AID 1979;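 active = growth inhibition above about 58% in most replicates, limit read from the data, passing the limit was not always enough; inconclusive = exactly half the replicates above a set limit; inactive = most replicates below a set limit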;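 note: all wells also contain fluconazole at 8 µg/ml as a sub-toxic cotreatment; 0% = median of DMSO wells and 100% = median of geldanamycin control wells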
KCC2 mod – modulators of human KCC2 chloride dependent transport | Q9H2X9 | KCC2 cells, thallium flux FluoZin-2 fluorescence | B-score of Tl+ flux slope (higher = more flux/activation; lower = inhibition) at 10 µM | actives 2.2% (n = 190,000) | AID 1456;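 active = thallium flux slope and its plate-corrected score both differing from the plate sample mean at a set confidence after two filtering rounds, in either direction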;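 note: slope of fluorescence scaled to starting intensity during 10 to 20 s after thallium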
Target sequence (Q9H2X9 whole entry, looked up): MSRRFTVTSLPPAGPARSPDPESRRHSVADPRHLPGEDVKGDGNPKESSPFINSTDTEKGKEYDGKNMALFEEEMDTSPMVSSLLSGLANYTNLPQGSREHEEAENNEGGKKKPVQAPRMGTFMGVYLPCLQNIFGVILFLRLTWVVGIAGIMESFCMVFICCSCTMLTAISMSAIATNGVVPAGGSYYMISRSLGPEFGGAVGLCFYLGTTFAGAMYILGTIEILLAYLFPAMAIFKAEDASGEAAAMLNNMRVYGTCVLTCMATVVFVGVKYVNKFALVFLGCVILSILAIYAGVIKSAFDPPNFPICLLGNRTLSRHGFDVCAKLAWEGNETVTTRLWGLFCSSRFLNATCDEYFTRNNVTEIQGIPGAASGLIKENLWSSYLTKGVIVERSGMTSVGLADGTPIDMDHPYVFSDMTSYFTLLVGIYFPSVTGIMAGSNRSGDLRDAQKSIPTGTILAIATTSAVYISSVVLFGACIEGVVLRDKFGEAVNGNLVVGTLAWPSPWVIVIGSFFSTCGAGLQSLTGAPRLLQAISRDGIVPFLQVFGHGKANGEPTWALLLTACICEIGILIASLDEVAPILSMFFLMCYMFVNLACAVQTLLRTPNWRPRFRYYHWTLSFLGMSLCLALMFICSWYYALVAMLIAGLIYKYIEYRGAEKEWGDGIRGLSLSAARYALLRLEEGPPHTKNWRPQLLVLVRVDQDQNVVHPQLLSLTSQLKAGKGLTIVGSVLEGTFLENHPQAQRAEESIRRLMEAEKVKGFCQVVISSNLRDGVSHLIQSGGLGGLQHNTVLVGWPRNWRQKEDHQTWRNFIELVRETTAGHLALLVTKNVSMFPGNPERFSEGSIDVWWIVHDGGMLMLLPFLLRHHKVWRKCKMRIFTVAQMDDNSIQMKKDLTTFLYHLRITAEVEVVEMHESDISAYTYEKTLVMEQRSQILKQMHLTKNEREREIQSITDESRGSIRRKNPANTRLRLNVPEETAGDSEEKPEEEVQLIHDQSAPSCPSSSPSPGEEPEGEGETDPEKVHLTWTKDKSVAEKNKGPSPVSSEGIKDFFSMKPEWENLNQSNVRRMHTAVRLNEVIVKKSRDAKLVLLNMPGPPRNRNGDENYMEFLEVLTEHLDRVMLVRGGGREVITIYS
Cardio protect – protects H9c2 cardiomyocytes from peroxide injury; H2O2 injury protection, ATPLite, 2 h; protection from H2O2 cell death, % at 20 µM; actives 0.63% (n = 360,000); AID 588492;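 active = compounds giving at least 50% protection of heart cells from peroxide-induced death in the single-dose screen, raw or plate-pattern-corrected value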;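 note: 0% = DMSO wells with peroxide and 100% = DMSO wells without peroxide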
Efflux pump inh – antifungal efflux pump inhibition, Nile Red retention; actives 0.44% (n = 330,000); S. cerevisiae Candida pump triplex; inhibition, % at 10 µM;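 active = plate passing quality check with inhibition over a set limit, or well fluorescence over plate mean plus 4 SD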;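 note: Nile Red retained in pooled yeast measured as flow cytometry median fluorescence; 0% = buffer negative control and 100% = Enniatin B positive control; higher means more Nile Red kept so more efflux inhibition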
PHOSPHO1 block – PHOSPHO1 (human) inhibition. Q8TCT1. recombinant PHOSPHO1, absorbance phosphatase assay. inhibition, % at 13.3 µM. actives 1.1% (n = 290,000). AID 1565; in the data active = inhibition above about 60%
KCC2 secondary – confirmation of human KCC2 transport modulators; shares compounds with KCC2 mod; HEK293-KCC2, thallium flux, FluoZin2 fluorescence; hits give high values; normalised thallium flux (F/F0 slope) at 10 µM; actives 15% (n = 3,700); AID 1713;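 active = thallium flux slope above the same plate's solvent-only control mean plus 3 SD; inconclusive = the two replicate wells disagree; inactive = no significant difference from solvent-only control wells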
KCC2 bumet counter – bumetanide-insensitive thallium flux in KCC2 cells with ouabain, counter-screen; shares compounds with KCC2 mod; HEK293-KCC2 + bumetanide/ouabain, thallium flux FluoZin2; hits give high values; normalized thallium flux at 10 µM; actives 49% (n = 3,700);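 active = thallium entry rate above the same plate's blocked-transporter control wells by more than 3 SD; inconclusive = the two repeat wells disagree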;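 note: raw slope of fluorescence over initial fluorescence between 10 and 20 s after thallium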
KCC2 sec2 – KCC2 (human) modulation, second secondary assay; shares compounds with KCC2 mod; HEK293-KCC2, thallium flux FluoZin2 fluorescence; actives lie on both sides; F/F0 rise rate, 10–20 s post-thallium; normalized thallium flux at 10 µM; actives 23% (n = 3,700);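 active = thallium flux slope more than 3 SD above or below the plate's solvent-only control mean, mostly below; inconclusive = the two repeat wells disagreed; inactive = no significant shift from solvent-only controls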;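 note: raw slope with 0.1% DMSO as baseline and bumetanide as block control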
HEK293 Tl flux – acts in parental HEK cells, KCC2 counter-screen; shares compounds with KCC2 mod; HEK293 parental cells, thallium flux FluoZin2, ouabain; baseline-ratio fluorescence slope, 10–20 s after thallium; thallium flux rate (normalised fluorescence) at 10 µM; actives 46% (n = 3,700); AID 1716;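 active = thallium flux rate significantly above the same plate's solvent-only control wells, beyond their mean plus 3 SD; inconclusive = the two replicate wells gave conflicting results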
KCC2 retest ouab – modulates human KCC2 on retest with ouabain | shares compounds with KCC2 mod | HEK293-KCC2, thallium flux FluoZin2 fluorescence; bidirectional: low = inhibitor, high = activator | raw Tl+ flux slope (below DMSO = inhibition, above = activation) at 10 µM | actives 48% (n = 3,700);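 active = thallium flux slope beyond 3 SD from same-plate DMSO control mean in most replicates, usually higher, sometimes lower; inconclusive = repeat tests gave conflicting results; inactive = no significant difference from controls in most replicates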;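 note: slope of initial-normalized fluorescence between seconds 10 and 20 after thallium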
HEK counter2 – counter-screen for KCC2 modulators: effect in parental HEK293 cells; shares compounds with KCC2 mod; AID 1718; thallium flux slope at 10 µM; thallium flux FluoZin-2 fluorescence slope; actives 33% (n = 3,700);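 active = thallium flux slope above the same plate's solvent-control mean plus 3 SD in both duplicate wells; inconclusive = duplicate wells that disagreed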;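 note: run without ouabain in cells lacking the KCC2 cotransporter; slope of fluorescence scaled to its starting value between 10 and 20 s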
* = called active by the depositor; ? = inconclusive; . = no result given. A selection: hits, their analogues and other compounds. The true share with any hit is near 3.3%.

SMILES	Calb FLC	KCC2 mod	Cardio protect	Efflux pump inh	PHOSPHO1 block	KCC2 secondary	KCC2 bumet counter	KCC2 sec2	HEK293 Tl flux	KCC2 retest ouab	HEK counter2
CN(Cc1ccccc1)C(=O)c1ccc(NC(=O)Cc2cccc(NC(=O)C3CCCN(C(=O)C4CCCCC4)C3)c2)cc1 (centres undefined)	.	.	-14	0	.	.	.	.	.	.	.
O=C(O)CCCCCn1c(SCC(=O)c2ccc(O)c(O)c2)nc2ccsc2c1=O	-9	-0.039	17	1	5	.	.	.	.	.	.
COc1ccc(C2N(C(=O)CN3CCCC3)CCCN2S(=O)(=O)c2ccccc2)cc1 (centres undefined)	-1	.	0	0	11	.	.	.	.	.	.
CSc1ccc(NC(=O)NCCN2CCc3ccccc3C2)cc1	-19	-3.9*	-4	0	22	0.014	0.0051	0.025*	0.0072	0.015	0.0099
O=C(OCC(=O)N1CCN(C(=O)c2ccco2)CC1)c1sc2ccccc2c1Cl	12	-4*	6	0	4	0.0066	?	?	0.0084	0.018	0.012
Cc1ccc(OCCNC(=O)c2ccc(C)cc2)cc1	-5	.	-3	0	33	.	.	.	.	.	.
CN(CC(=O)Nc1c(Cl)cccc1Cl)C(=O)CCC(=O)c1ccccc1	.	.	-3	.	.	.	.	.	.	.	.
Cc1ccc(-c2ccc(/C=N/NC(=O)c3ccccc3O)o2)cc1	4	61*	.	0	37	0.02*	0.079*	0.037	0.041*	0.057*	0.015*
CCOC(=O)c1sc(-c2cccc(C(F)(F)F)c2)nc1O	0	8.1*	11	0	20	0.0071	0.015*	0.03	0.012*	?	0.014*
Fc1ccc(NC(=S)Nc2ccc(F)c(Cl)c2)cc1Cl	5	-4.3*	-33	0	95*	0.006	0.0035	?	0.0059*	0.013*	?
CCOc1ccc(N2CC(C(=O)Nc3c(C)n(C)n(-c4ccccc4)c3=O)CC2=O)cc1 (centres undefined)	-2	-5*	-5	0	10	0.0087	0.007	0.028	0.0066	0.021	0.0089
CC(=O)CSc1ncnc2sc3c(c12)CCC3	14	7.1*	4	0	24	0.019	0.024*	0.033	0.014*	0.022*	0.017*
Cc1ccc(NC(=S)N/C(=N/S(=O)(=O)c2ccccc2)c2ccccc2)cc1	5	.	-4	0	26	0.02*	0.03*	0.038*	0.024*	0.031*	0.026*
CN(C)C(=O)CCc1ccc2c3c([nH]c2c1)[C@]1(C)[C@@H](C(=O)N2CCOCC2)C[C@H](CC(=O)NCc2cccc(C(F)(F)F)c2)C(=O)N1CC3	.	.	1	0	.	.	.	.	.	.	.
CCn1c(/C=C/c2ccc(O)cc2)nc2ccccc2c1=O	33	.	6	0	24	.	.	.	.	.	.
O=C(NC(=S)Nc1ccc2oc(=O)ccc2c1)c1ccco1	-13	22*	0	0	13	0.0059	0.049*	0.044*	0.03*	0.046*	0.029*
O=C(NCc1ccc(Cl)cc1)C1CCC(=O)N(C2CCCCCC2)C1 (centres undefined)	-10	.	-2	0	23	.	.	.	.	.	.
COc1ccc(S(=O)(=O)Nc2ccc3c(c2)CCC3)cc1	9	-0.048	-19	0	-4	.	.	.	.	.	.
O=C1CCCc2c1[nH]c1ccc(CN3CCCCC3)cc21	2	-5.1*	27	0	-11	0.0052	0.0048	0.029	0.0077	0.018	0.01
S=c1nc(-c2sccc2OCc2ccc(Cl)cc2Cl)[nH][nH]1	12	24*	-11	0	-74	0.0071	0.087*	0.029	0.023*	?	0.013*
CS/C(N)=N/C(=S)Nc1cccc(Cl)c1	-1	7.5*	0	0	-10	0.01	0.018*	0.034	?	0.023	?
CCN(CC)CCn1c(=S)[nH]c2ccc(Cl)cc2c1=O	-18	25*	5	0	78*	0.01	0.017*	0.038	?	0.03*	0.014
COc1ccc(C(=O)N2CCC2)cc1S(=O)(=O)NCc1ccc(Cl)cc1	.	.	0	0	.	.	.	.	.	.	.
COCCCNC(=S)N/N=C/c1cccc(OC)c1O	3	0.33	0	0	3	.	.	.	.	.	.
CC(C)(C)C1CCc2onc(C(=O)Nc3cccnc3)c2C1 (centres undefined)	19	6.5*	-1	0	-16	0.0068	0.0045	0.03	0.0081	0.019	0.011
SMILES	Calb FLC	KCC2 mod	Cardio protect	Efflux pump inh	PHOSPHO1 block	KCC2 secondary	KCC2 bumet counter	KCC2 sec2	HEK293 Tl flux	KCC2 retest ouab	HEK counter2
CC(C)C(=O)Nc1cccc(-c2nc3ncccc3o2)c1	4	.	10	0	-2	.	.	.	.	.	.
O=c1c2cc(Cl)ccc2[nH]c(=S)n1Cc1ccccn1	18	9.9*	-4	0	-26	0.0073	0.067*	0.047*	0.036*	0.054*	0.034*
O=C(CN1C(=O)C2C3C=CC(C3)C2C1=O)NCCN1CCCc2ccccc21 (centres undefined)	2	4.5*	-1	0	-9	0.0076	0.006	0.031	0.0069	0.021	0.0096
S=c1sc2c(Cl)ncnc2n1-c1ccccc1	51	-4.3*	-8	.	-20	0.0058	0.0046	0.033	0.0073	0.019	0.01
COc1ccc(-c2nsc3c(N4CCN(C(=O)c5ccco5)CC4)ncnc23)cc1	21	0.11	39	0	39	.	.	.	.	.	.
CCN(C[C@H]1N[C@@](Cc2ccccc2)(C(=O)OC)[C@H]2C(=O)N(C)C(=O)[C@@H]12)C(=O)Nc1ccc(C(F)(F)F)cc1	.	.	9	0	.	.	.	.	.	.	.
CCOC(=O)C1CCN(c2cc3c(cc2NC(=O)c2ccccc2OCC)n(C)c(=O)n3C)CC1	-8	.	36	0	27	.	.	.	.	.	.
CNC(=S)N/N=C/c1c(Cl)cccc1Cl	-26	5.4*	2	0	-11	0.0067	0.014*	0.03	0.016*	0.023	0.013*
Cc1cc(C(=O)CSc2nnc(-c3cccc(F)c3)n2N)c(C)n1Cc1ccc2c(c1)OCO2	18	.	-9	0	-4	0.0075	0.004	0.029	0.007	0.019	0.01
COc1ccccc1N(CC(=O)NCCSc1ccccn1)S(=O)(=O)c1ccccc1	0	.	9	0	42	.	.	.	.	.	.
COc1cc(/C=C(\NC(=O)c2ccccc2)C(=O)Nc2nccs2)ccc1OC(C)=O	5	.	6	0	29	.	.	.	.	.	.
CCN(C(=O)COC(=O)CSc1ccc(F)cc1)c1c(N)n(Cc2ccccc2)c(=O)[nH]c1=O	.	.	-2	0	.	.	.	.	.	.	.
